# In PubChem BioAssay:
# Calls of active or inactive are those of the source. Unless noted, no rule for the calls is given here.
# Tests used:
# [1] = system: Wnt5a (protein binding on small-molecule microarray); assay: small molecules binding Wnt5a protein – biophysical, small-molecule microarray, 635/667 nm fluorescence, primary screen (AID 1142); conditions: 635 nm fluorescence, higher = more signal;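 also: fluorescence read at 667 nm with signal to noise per printed feature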
# [2] = ATP-based viability of Huh7 replicon cells – cell-based, CellTiter-Glo luminescence, basal, 48 h, cytotoxicity control for HCV replication inhibitor project, primary screen (AID 1143); conditions: higher = more signal, called active from +8 up or from −8 down;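 also: Huh7 hepatoma cells carrying a hepatitis C replication reporter with no stimulus; test concentration not given here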
# [3] = Pseudomonas biofilm growth suppression – PAO1 strain, BacTiter-Glo luminescence, LB-PBS, primary screen (AID 1144); conditions: P. aeruginosa PAO1 biofilm, 12 h, higher = more signal
# [4] = basal CRE-LacZ reporter activity in PC12 – cell-based, unstimulated, primary screen (AID 1145); conditions: no forskolin, luminescence, 4.5 h, higher = more signal, called active from +8 up or from −8 down
# [5] = forskolin-driven CRE-LacZ activity in PC12 – cell-based, CRE-LacZ reporter, forskolin-stimulated, primary screen (AID 1146); conditions: luminescence, 4.5 h, higher = more signal, called active from +8 up or from −8 down;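 also: PC12 cells with 6xCRE LacZ reporter stimulated by forskolin 10 µM; beta-galactosidase reporter signal reflecting CREB driven transcription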
# [6] = target: Streptavidin (Streptomyces avidinii) (UniProt P22629); assay: compounds binding control protein streptavidin – biophysical, small-molecule microarray, 635/667 nm fluorescence, artefact control for SMM compound annotation, primary screen (AID 1147); conditions: higher = more signal;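 also: signal reflects streptavidin binding to arrayed compounds as a control protein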
# [7] = probe aInhba binding on compound microarray – biochemical, small-molecule microarray, 635/667 nm fluorescence, primary screen (AID 1148); conditions: higher = more signal;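 also: score merges 667nm spot fluorescence with signal-to-noise for antibody binding to printed compounds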
# Torsin-1A (Homo sapiens) [8] = target: Torsin-1A (Homo sapiens) (UniProt O14656); assay: TOR1A wild-type binding on microarray – cell lysate, small-molecule microarray, lysate, 635/667 nm, primary screen (AID 1149); conditions: COS7 hTOR1A-WT lysate, 635 nm fluorescence, higher = more signal
# Torsin-1A (Homo sapiens) [9] = target: Torsin-1A (Homo sapiens) (UniProt O14656); assay: torsin A mutant lysate binding on microarrays – cell lysate, small-molecule microarray, COS7 lysate, 635/667 nm fluorescence, primary screen (AID 1150); conditions: COS7 hTOR1A mutant lysate, 635 nm fluorescence, higher = more signal;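 also: score pools 667 nm emission and signal to noise measuring lysate protein binding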
# [10] = system: Sonic hedgehog protein (Shh); assay: Sonic hedgehog microarray binding compounds – biochemical, small-molecule microarray, 635/667 nm fluorescence, primary screen (AID 1151); conditions: 635 nm fluorescence, higher = more signal;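 also: Shh protein binding to compounds spotted on small-molecule microarray slides; score combines spot fluorescence intensity with signal-to-noise across triplicate slides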
# [11] = optical density shifts of acrAB sulA E. coli – strain DRC41, OD650, 48 h, E. coli filamentation inducer project, primary screen (AID 1152); conditions: higher = more signal, called active from +8 up or from −8 down;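 also: E. coli MC1000 strain DRC41 lacking acrAB efflux pump and sulA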
# [12] = probe aLefty1 binding on compound microarray – biochemical, small-molecule microarray, 635/667 nm fluorescence, primary screen (AID 1153); conditions: higher = more signal;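 also: score merges spot fluorescence with signal-to-noise ratio from the scanned slide images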
# [13] = plasmodial surface anion channel blockers, osmotic lysis – cell-based, P. falciparum Indochina, OD700, 1 h, primary screen (AID 1154); conditions: P. falciparum Indochina infected RBC osmotic lysis, higher = more signal, called active from +8 up or from −8 down
# [14] = plasmodial surface anion channel blockers, osmotic lysis – cell-based, P. falciparum Indochina, OD700, 2 h, primary screen (AID 1155);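 also: lysis reports solute entry through the parasite surface anion channel PSAC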; conditions: P. falciparum Indochina infected erythrocytes, higher = more signal, called active from +8 up or from −8 down
# [15] = changes in parasitized red cell lysis, either direction – P. falciparum Indochina, OD700, 3 h, PSAC antagonist project, primary screen (AID 1156); conditions: P. falciparum-infected erythrocytes, osmotic lysis, higher = more signal, called active from +8 up or from −8 down
# [16] = plasmodial surface anion channel blockers, osmotic lysis – cell-based, P. falciparum Indochina, OD700, 18 h, primary screen (AID 1157); conditions: P. falciparum Indochina infected erythrocytes, osmotic lysis OD700, 18 h; higher = more signal, called active from +8 up or from −8 down
# [17] = S6 kinase pathway phospho-S6 level changes – cell-based, A549, cytoblot, luminescence, serum-stimulated, primary screen (AID 1158); conditions: 5 h, higher = more signal;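 also: serum-stimulated A549 lung adenocarcinoma cells; signal is phosphorylated S6 detected by cytoblot immunostaining with HRP secondary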
# [18] = target: NADPH oxidase 2 (Homo sapiens) (UniProt P04839); assay: compounds shifting NOX2 Amplex Red fluorescence – cell-based, HEK293-NOX2, PMA-stimulated, NOX inhibitor project, primary screen (AID 1159); conditions: 45 min, higher = more signal, called active from +8 up or from −8 down; also: test concentration not given here
# [19] = target: NADPH oxidase 4 (Homo sapiens) (UniProt Q9NPH5); assay: compounds shifting NOX4 Amplex Red fluorescence – cell-based, HEK293-NOX4, tetracycline-induced, NOX inhibitor project, primary screen (AID 1160); conditions: HEK293-NOX4, Amplex Red H2O2 fluorescence, 45 min; higher = more signal, called active from +8 up or from −8 down
# [20] = target: NADPH oxidase 5 (Homo sapiens) (UniProt Q96PH1); assay: compounds shifting NOX5 Amplex Red fluorescence – cell-based, HEK293-NOX5, NOX inhibitor project, primary screen (AID 1161); conditions: HEK293-NOX5, ionomycin, 45 min, higher = more signal
# Chain of NADPH oxidase 5 (Homo sapiens) (Q96PH1 whole entry, looked up): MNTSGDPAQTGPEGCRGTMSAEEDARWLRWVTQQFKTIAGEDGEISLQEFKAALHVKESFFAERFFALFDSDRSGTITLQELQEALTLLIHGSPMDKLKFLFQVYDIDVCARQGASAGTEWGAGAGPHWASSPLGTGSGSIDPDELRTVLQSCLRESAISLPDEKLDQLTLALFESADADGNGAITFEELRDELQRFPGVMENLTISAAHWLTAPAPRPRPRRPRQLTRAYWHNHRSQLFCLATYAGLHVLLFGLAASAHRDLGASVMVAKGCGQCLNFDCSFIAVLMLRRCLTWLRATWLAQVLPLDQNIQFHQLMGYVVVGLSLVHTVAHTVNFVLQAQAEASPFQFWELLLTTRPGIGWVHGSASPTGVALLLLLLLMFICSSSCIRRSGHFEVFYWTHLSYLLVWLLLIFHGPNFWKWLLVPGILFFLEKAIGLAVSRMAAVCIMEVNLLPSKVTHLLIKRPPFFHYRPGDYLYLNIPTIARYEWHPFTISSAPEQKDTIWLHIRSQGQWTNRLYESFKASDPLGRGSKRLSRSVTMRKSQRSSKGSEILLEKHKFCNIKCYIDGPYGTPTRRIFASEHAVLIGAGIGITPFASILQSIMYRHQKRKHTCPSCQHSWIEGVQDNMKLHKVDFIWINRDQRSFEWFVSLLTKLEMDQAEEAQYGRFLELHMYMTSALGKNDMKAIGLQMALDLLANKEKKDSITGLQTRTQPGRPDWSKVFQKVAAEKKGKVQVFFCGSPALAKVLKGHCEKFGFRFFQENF
# Chain of NADPH oxidase 4 (Homo sapiens) (Q9NPH5 whole entry, looked up): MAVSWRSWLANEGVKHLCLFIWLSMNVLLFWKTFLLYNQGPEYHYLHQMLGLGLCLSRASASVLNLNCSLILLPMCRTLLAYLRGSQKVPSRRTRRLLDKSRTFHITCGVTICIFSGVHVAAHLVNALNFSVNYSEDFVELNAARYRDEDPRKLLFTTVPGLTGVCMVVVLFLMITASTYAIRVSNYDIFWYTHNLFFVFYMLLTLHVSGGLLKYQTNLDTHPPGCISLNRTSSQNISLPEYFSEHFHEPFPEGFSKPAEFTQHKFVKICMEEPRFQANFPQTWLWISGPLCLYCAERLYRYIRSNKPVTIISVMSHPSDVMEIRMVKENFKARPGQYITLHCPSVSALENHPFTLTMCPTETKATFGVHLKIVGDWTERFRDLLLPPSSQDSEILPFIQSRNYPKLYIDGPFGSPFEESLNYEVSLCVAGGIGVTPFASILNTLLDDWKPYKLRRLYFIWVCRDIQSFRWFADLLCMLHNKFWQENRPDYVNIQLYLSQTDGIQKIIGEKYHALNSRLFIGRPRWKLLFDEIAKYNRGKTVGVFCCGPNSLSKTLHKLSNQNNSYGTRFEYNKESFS
# Chain of NADPH oxidase 2 (Homo sapiens) (P04839 whole entry, looked up): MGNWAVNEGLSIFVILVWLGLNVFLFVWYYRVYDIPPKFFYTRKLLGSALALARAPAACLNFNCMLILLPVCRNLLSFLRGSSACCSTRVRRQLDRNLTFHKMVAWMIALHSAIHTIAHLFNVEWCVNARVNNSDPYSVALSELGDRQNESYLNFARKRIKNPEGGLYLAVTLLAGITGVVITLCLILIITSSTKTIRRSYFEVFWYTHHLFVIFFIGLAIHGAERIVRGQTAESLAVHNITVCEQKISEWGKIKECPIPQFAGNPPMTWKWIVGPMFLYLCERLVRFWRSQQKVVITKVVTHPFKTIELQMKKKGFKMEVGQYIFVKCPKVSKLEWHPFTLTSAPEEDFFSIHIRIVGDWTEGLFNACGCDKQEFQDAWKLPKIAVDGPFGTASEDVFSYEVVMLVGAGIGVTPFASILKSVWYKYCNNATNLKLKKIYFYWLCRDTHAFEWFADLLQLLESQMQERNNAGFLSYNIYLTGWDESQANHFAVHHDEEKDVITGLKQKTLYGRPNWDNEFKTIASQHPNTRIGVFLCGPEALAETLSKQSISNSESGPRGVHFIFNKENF
# Chain of Streptavidin (Streptomyces avidinii) (P22629 whole entry, looked up): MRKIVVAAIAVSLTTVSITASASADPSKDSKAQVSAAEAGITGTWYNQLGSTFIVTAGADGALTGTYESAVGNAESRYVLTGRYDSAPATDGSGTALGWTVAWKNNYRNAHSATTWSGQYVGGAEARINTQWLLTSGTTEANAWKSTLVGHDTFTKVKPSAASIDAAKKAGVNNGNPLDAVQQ
# Chain of Torsin-1A (Homo sapiens) (O14656 whole entry, looked up): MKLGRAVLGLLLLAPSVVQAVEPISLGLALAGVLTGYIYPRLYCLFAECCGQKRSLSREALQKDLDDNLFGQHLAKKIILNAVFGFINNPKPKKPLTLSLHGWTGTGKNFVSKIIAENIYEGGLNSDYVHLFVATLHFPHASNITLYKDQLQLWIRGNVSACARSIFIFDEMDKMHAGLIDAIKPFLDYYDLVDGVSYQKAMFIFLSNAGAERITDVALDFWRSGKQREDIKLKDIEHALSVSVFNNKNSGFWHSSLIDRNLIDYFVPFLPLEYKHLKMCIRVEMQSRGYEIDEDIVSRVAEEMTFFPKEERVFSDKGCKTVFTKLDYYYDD
SMILES,composite z-score [1],z-score [2],z-score [3],z-score [4],z-score [5],composite z-score [6],composite z-score [7],composite z-score (Torsin-1A (Homo sapiens) [8]),composite z-score (Torsin-1A (Homo sapiens) [9]),composite z-score [10],z-score [11],composite z-score [12],z-score [13],z-score [14],z-score [15],z-score [16],z-score [17],z-score [18],z-score [19],z-score [20]
C=C(/C(=C/C[C@@H](OC(=O)c1ccncc1)c1cccc(OCCO)c1)c1cnc2ccccc2c1)C(C)C,0.782,-2.31 (inactive),-0.454 (inactive),1.69 (inactive),0.628 (inactive),1.62,0.0422,0.199,0.128,2,0.172 (inactive),0.13,13.7 (active),1.86 (inactive),1.32 (inactive),0.897 (inactive),0.199,-1.34 (inactive),-0.507 (inactive),-0.782
Cc1ccc(S[C@]2(C(=O)NC(C)C)CC(=O)N(C(C)C)[C@@H]2c2ccc(CO)cc2I)cc1,-0.0983,-2.59 (inactive),-0.468 (inactive),0.324 (inactive),-0.3 (inactive),-0.368,-0.15,-1.07,0.885,-0.244,-0.745 (inactive),0.207,4.77 (inactive),0.342 (inactive),0.59 (inactive),0.397 (inactive),0.293,1.8 (inactive),-1.53 (inactive),-0.227
COC(=O)[C@@]1(Cc2ccccc2)[C@H]2c3cc(C(=O)N4CCCC4)n(CCSCCO)c3C[C@H]2CN1C(=O)c1ccccc1,0.554,-1.17 (inactive),0.019 (inactive),0.387 (inactive),2.14 (inactive),1.15,0.545,0.424,0.989,0.0779,-1.88 (inactive),0.597,1.5 (inactive),0.636 (inactive),0.57 (inactive),0.691 (inactive),-0.653,0.957 (inactive),-0.446 (inactive),-0.987
COCCOC(=O)N1C(=O)[C@@]2(c3ccccc31)[C@H](c1ccc(OCCO)cc1)N1[C@H](c3ccccc3)[C@H](c3ccccc3)OC(=O)[C@H]1[C@@H]2C(=O)N1CCCCCCC1,2.44,-2.59 (inactive),-0.302 (inactive),-0.329 (inactive),3.39 (inactive),4.09,2.11,3.76,3.68,2.29,-0.906 (inactive),2.77,22.8 (active),7.62 (inactive),0.586 (inactive),1.64 (inactive),-0.0785,0.918 (inactive),0.901 (inactive),1.33
CCOC(=O)C=Cc1ccccc1O,0.0265,-4.76 (inactive),-0.203 (inactive),-0.471 (inactive),-0.586 (inactive),0.486,0.0051,0.399,0.146,0.158,-0.646 (inactive),0.135,19.4 (active),2.46 (inactive),0.784 (inactive),-1.43 (inactive),1.47,-4.38 (inactive),-2.24 (inactive),-4.65
CCCCCCCCCCC(O)C1C=CC2C(=O)N(c3ccccc3)C(=O)C2N1Nc1ccccc1F (stereo not given),-0.13,0.325 (inactive),-0.425 (inactive),-1.09 (inactive),0.476 (inactive),0.282,0.0074,-0.35,-0.524,-0.992,-1.43 (inactive),0.145,2.64 (inactive),1.45 (inactive),-0.518 (inactive),1.91 (inactive),-0.827,-0.534 (inactive),0.101 (inactive),-1.24
COCCOC(=O)N1C(=O)[C@@]2(c3cc(C#CCNC(N)=O)ccc31)[C@H](c1ccc(OCCO)cc1)N1[C@H](c3ccccc3)[C@H](c3ccccc3)OC(=O)[C@H]1[C@@H]2C(N)=O,0.428,0.0121 (inactive),0.529 (inactive),0.228 (inactive),-0.304 (inactive),0.947,-0.0131,0.304,0.406,1.44,0.336 (inactive),-0.346,4.37 (inactive),1.02 (inactive),-0.383 (inactive),0.0173 (inactive),-0.412,1.84 (inactive),1.34 (inactive),0.646
COC(=O)[C@@]1(Cc2ccc(F)cc2)[C@H]2c3cc(C(=O)N4CCCC4)n(CC4CC4)c3C[C@H]2CN1C(=O)c1ccccc1,0.0479,-2.61 (inactive),0.197 (inactive),0.972 (inactive),-0.451 (inactive),1.86,0.74,0.111,1.03,0.377,-1.37 (inactive),1.56,2.89 (inactive),0.0582 (inactive),0.454 (inactive),0.666 (inactive),0.516,0.0286 (inactive),-1.62 (inactive),-0.81
COc1ccc([Si](C)(C)[C@@H]2[C@@H](CCn3cc([C@H](O)c4ccccc4)nn3)O[C@]3(C(=O)N(Cc4cccc(N5C(=O)c6cccc7cccc5c67)c4)c4ccccc43)[C@H]2C)cc1,-0.537,-3.34 (inactive),0.692 (inactive),0.0031 (inactive),0.471 (inactive),-0.0465,-0.0963,-1.06,-0.526,0.454,-0.603 (inactive),0.0056,1.8 (inactive),0.662 (inactive),1.1 (inactive),0.794 (inactive),-0.256,1.08 (inactive),1.48 (inactive),2.2
